Experimental data from paper PMC5540273 (PLoS ONE, 2017).

system: DYRK1B; conditions: concentration: 1 μM, replicates: in singlicate; n = 1
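Further: KINOMEscan kinase panel screen.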

| Structure (SMILES) | %Inh [%] |
| --- | --- |
| CC(=O)N1CCN(c2ccc(Nc3nccc(-c4sc(C(C)C)nc4-c4cccc(NS(=O)(=O)c5cccc(Cl)c5)c4)n3)cn2)CC1 [GSK1660437] | 0 |
| CN(C)S(=O)(=O)c1cc(-c2ccc3nccc(-c4cccc(S(N)(=O)=O)c4)c3c2)cnc1N [GSK1669921] | 0 |
| O=C(NC1CCN(c2ccnc(Nc3ccc(F)cc3)n2)C1)c1cc2ccccc2s1 (stereo not shown) [GSK1379716] | 14 |
| Cn1cc(-c2ccc3c(c2)CCN3C(=O)Cc2cccc(Cl)c2)c2c(N)ncnc21 [GSK2606590] | 0 |
| FC(F)(F)c1ccc(/C=C/c2cncnc2Nc2ccc3[nH]c(Cc4ccccc4)nc3c2)cc1 [GW709199] | 31 |
| Cl.c1ccc(-c2ccc3c(Nc4ccc5[nH]ccc5c4)ccnc3c2)nc1 [GW440138] | 0 |
| c1ccc(-c2n[nH]cc2Nc2ccnc3ccccc23)nc1 [GW694077] | 100 |
| CC(C)c1nc(-c2cccc(NS(=O)(=O)c3c(F)cccc3F)c2F)c(-c2ccnc(Nc3ccc(N4CCOCC4)nc3)n2)s1 [GSK2008607] | 0 |
| COc1cc(Nc2nccc(N3CCC(NC(=O)c4cc5ccccc5s4)C3)n2)cc(OC)c1OC (stereo not shown) [GSK1379760] | 33 |
| COc1cc(Nc2ncc3c(C)nc(-c4cc5ccccc5[nH]4)n3n2)cc(OC)c1OC [GW869516] | 81 |
| Cn1cc(-c2[nH]c3cc(NC(=O)[C@H](N)C4CCCCC4)cc4c3c2C=NNC4=O)cn1 | 0 |
| COC(=O)Nc1nc2ccc(Oc3ccc(NC(=O)Nc4cc(C(F)(F)F)ccc4F)cc3)cc2n1C.Cl [GW692089] | 26 |
| CCS(=O)(=O)c1ccc(OC)c(Nc2nccc(-c3c(-c4cccc(NC(=O)c5c(F)cccc5F)c4)nn4ncccc34)n2)c1 [GSK326180] | 0 |
| CCn1c(-c2nonc2N)nc2c(C#CC(C)(C)O)nc(OC[C@H](N)c3ccccc3)cc21 [GSK943949] | 0 |
| CC(=O)Nc1nc2cnc(Nc3cc(NC(=O)c4cccc(C5(C#N)CC5)c4Cl)ccc3C)nc2s1 | 67 |
| COc1ccc(CNC(=O)NC2CCN(c3ccnc(Nc4ccc(F)cc4)n3)CC2)cc1 [GSK1379788] | 0 |

| Structure (SMILES) | %Inh [%] |
| --- | --- |
| O=C(O)C(F)(F)F.O=C(O)C(F)(F)F.O=c1[nH]ccc2nc(N[C@@H]3CCCNC3)nc(Nc3ccc(S(=O)(=O)N4CCOCC4)cc3)c12 [GSK2177277] | 0 |
| Cc1occc1-c1ncc(OC[C@@H](N)Cc2c[nH]c3ccccc23)cc1-c1ccc2[nH]nc(C)c2c1.O=C(O)C(F)(F)F [GSK682037] | 0 |
| CSc1cccc2c(-c3ccncn3)c(-c3ccc(F)cc3)nn12 [GW514786] | 0 |
| CN1CCN(Cc2cccc(-c3ccc4c(Nc5ccc(Oc6ccccc6)cc5)ccnc4c3)c2)CC1 [GW578342] | 13 |
| COc1cccc(NC(=O)NC2CCN(c3ccnc(Nc4cc(OC)c(OC)c(OC)c4)n3)C2)c1 (stereo not shown) [GSK1379763] | 15 |
| CN1CCN(CCCNc2nccc(-c3c(-c4ccc(F)cc4)nn4cc(C(F)(F)F)ccc34)n2)CC1 [GW621581] | 0 |
| COc1cc(Nc2nccc(N3CCC(NC(=O)Nc4cccc(C(C)=O)c4)C3)n2)cc(OC)c1OC (stereo not shown) [GSK1379753] | 67 |
| Cn1cc(-c2ccc3c(c2)CCN3C(=O)Cc2cccc(F)c2)c2c(N)ncnc21 [GSK2603358] | 1 |
| Clc1ccc(-c2nn3ncccc3c2-c2ccnc(Nc3ccc4c(c3)OCCO4)n2)cc1 [GW829116] | 0 |
| Cl.Cl.NCC(NC(=O)c1cc(-c2ccccc2)c(-c2ccnc3[nH]ccc23)s1)c1ccccc1 (stereo not shown) [GSK1321561] | 100 |
| c1ccc(Oc2ccc(Nc3ccnc4cc(-c5ccc(CNCCN6CCOCC6)o5)ccc34)cc2)nc1 [GW567145] | 0 |
| CC(C)(C)c1ccc2nccc(Nc3cccc(O)c3)c2c1 [GW856795] | 48 |
| COc1ccc(-c2coc3ccc(-c4nnc(SCc5ccc(OC)c(C(F)(F)F)c5)o4)cc23)cc1 | 0 |
| COc1cccc(C2=C(Nc3ccc(Cl)c(C(=O)O)c3)C(=O)NC2=O)c1 [SB-390769] | 100 |
| O=C(Nc1n[nH]c2nc(-c3ccc(O)cc3)ccc12)C1CC1 [SB-710363] | 65 |
